Assay outcomes: PubChem, National Center for Advancing Translational Sciences (NCATS)
Shown are actives, neighbours in structure and some others; about 2.4% of the full set was active somewhere.
D2 ag-1 – HTS Assay for Allosteric Agonists of the Human D2 Dopamine Receptor: Primary Screen for Agonists; AID 485358, 2010; activation, % at 2 µM; actives 0.53% (n = 340,000); D(2) dopamine receptor (Homo sapiens), P14416; HEK293 T-REx D2 cells, calcium flux agonist mode;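 active = activation over 3 SD above normal in the single-dose calcium agonist read, cut at about 30% in these data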; also: 0% is about no effect
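Tetracycline-induced HEK293 Trex cells with D2 receptor force-coupled to calcium signaling, plated overnight at 30 C and loaded with no-wash calcium dye. Calcium flux read kinetically for 180 s after compound addition; responses flag agonists.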
D2 antag – HTS Assay for Allosteric Antagonists of the Human D2 Dopamine Receptor: Primary Screen for Antagonists | actives 2% (n = 340,000) | HEK293 TREx D2 cells, calcium flux, dopamine EC80 | inhibition, % at 10 µM | AID 485344, 2010 | D(2) dopamine receptor (Homo sapiens), P14416; in the data active = inhibition above about 30%; inactive = below that, where a call was filed; also: 0% is about no effect
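HEK293 T-REx D2 cells, tet-induced, calcium dye no-wash. Cpd pintool add, 180 s kinetic, then EC80 DA, 180 s kinetic. Ca flux read.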
D2 PAM-1 – HTS Assay for Positive Allosteric Modulators of the Human D2 Dopamine Receptor: Primary Screen for Potentiators | D(2) dopamine receptor (Homo sapiens), P14416 | HEK293 T-REx D2, calcium flux, EC20 dopamine potentiation | potentiation, % at 10 µM | actives 0.34% (n = 340,000) | AID 485347, 2010;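 active = potentiation over 3 SD above the plate norm, cut at about 30% in these data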; also: 0% is about no effect
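Tetracycline-induced Hek293 Trex D2 cells, force-coupled to calcium, loaded with no-wash calcium dye. Compound added with 180 s kinetic read for agonism, then EC20 dopamine and a further 180 s read for potentiation.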
D2 PAM-2 – Beta-Arrestin HTS for Positive Allosteric Modulators of the Human D2 Dopamine Receptor: Potentiators; D(2) dopamine receptor (Homo sapiens), P14416; DiscoveRx D2 beta-arrestin cells, luminescence, 90 min; 100% = 57 uM dopamine signal; potentiation, % (test concentration not listed); actives 0.23% (n = 360,000); AID 624464, 2012; in the data active = potentiation above about 50%; inconclusive = mostly about 30% to 49%
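PathHunter beta-arrestin assay in DiscoveRx D2 cells. Compounds were added with an EC20 of dopamine (50 nM final) for 90 min at 37 deg C. Luminescence was read 1 h after detection reagent, with 57 uM dopamine as the EC100 control.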
D2 ag-2 – Beta-Arrestin HTS for Positive Allosteric Modulators of the Human D2 Dopamine Receptor: Agonists. DiscoveRx PathHunter D2 beta-arrestin, luminescence, 90 min; 100% = 57 uM dopamine signal. activation, % (no concentration beside the values). actives 0.084% (n = 360,000). D(2) dopamine receptor (Homo sapiens), P14416. AID 624465, 2012; in the data active = activation above about 40%; inconclusive = between about 15% and that limit
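DiscoveRx PathHunter D2 beta-arrestin cells (2,100/well) attached overnight, then compound-stimulated 90 min at 37 C in HBSS/10 mM HEPES/0.1% Tween-20 buffer; beta-galactosidase complementation read by luminescence after 1 h at ambient temperature. Dopamine 57 uM final (EC100) as control.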
D3 arrestin ag – qHTS of D3 Dopamine Receptor Agonist: D3 Dopamine Receptor B-arrestin Agonist Confirmatory Assay; shares compounds with D2 ag-1; Potency, µM (highest dose often 76.9 µM), for inactives: at the highest dose activation, hits mostly activators; AID 720506, 2013; actives 4% (n = 2,300); DiscoveRx D3 beta-arrestin cells, luminescence, 90 min;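 also: potency is read from the fitted curve at half-maximal effect; 100% = dopamine control response; nearly all actives have a fitted effect of over 70% in size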
Target sequence (P35462 whole entry, looked up): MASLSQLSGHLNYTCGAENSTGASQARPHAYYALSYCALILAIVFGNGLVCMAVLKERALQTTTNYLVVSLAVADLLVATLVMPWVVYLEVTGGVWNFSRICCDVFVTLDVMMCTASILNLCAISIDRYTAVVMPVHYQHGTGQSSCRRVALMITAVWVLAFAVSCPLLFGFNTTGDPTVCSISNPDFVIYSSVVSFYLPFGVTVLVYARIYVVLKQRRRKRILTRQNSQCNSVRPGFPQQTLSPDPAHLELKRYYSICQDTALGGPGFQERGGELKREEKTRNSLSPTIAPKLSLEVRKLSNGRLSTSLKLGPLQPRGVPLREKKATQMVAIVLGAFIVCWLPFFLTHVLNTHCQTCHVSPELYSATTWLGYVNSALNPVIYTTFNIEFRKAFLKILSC
D2 ag-3 – qHTS of D3 Dopamine Receptor Agonist: D2 Dopamine Receptor B-arrestin Agonist Counterscreen. shares compounds with D2 ag-1. DiscoveRx PathHunter D2 beta-arrestin, luminescence, 90 min; response scale: percent relative to full dopamine signal. Potency, µM (top dose mostly 76.9 µM), inactives show at the highest dose activation, usual class: activators. actives 5.9% (n = 2,300). AID 720507, 2013; also: potency is read from the fitted curve at half-maximal effect; % of control where 0% means no effect; nearly all actives have a fitted effect of over 70% in size
Numbers without * were called inactive; ? = inconclusive; . = not tested or not shown. Unless noted, calls follow the shape of the dose curve; as a rule, active = well fitted activation curve with a large enough effect; inconclusive = small, poorly fitted or top-dose-only effect; inactive = flat fitted curve, though single readings scatter.

SMILES | D2 ag-1 | D2 antag | D2 PAM-1 | D2 PAM-2 | D2 ag-2 | D3 arrestin ag | D2 ag-3
Cc1ccc2occ(CN3CCN(c4ccccc4)CC3)c(=O)c2c1 | 13 | 67* | . | -2 | 13 | -5% | 25%
O=C(c1cccs1)N1CCC(N2CCN(c3ccccc3)CC2)CC1 | 85* | 54* | -25 | 1 | ? | 7.1µM* | ?
COc1ccc(S(N)(=O)=O)cc1N(C)S(=O)(=O)c1ccccc1 | 1 | -5 | 1 | -2 | -2 | . | .
COc1ccc(OC2C(=O)N(c3ccc(C)c(C)c3)C2c2ccc(OC)c(OC)c2)cc1 (configuration not stated) | 54* | 1 | -22 | 2 | 0 | -9% | -2%
COc1ccc(C[C@@H]2CN3C(=NC[C@@H]3Cc3ccc(O)cc3)N2C[C@H](C)NC(=O)CCC2CCCCC2)cc1 | -2 | -34 | -6 | -31 | -3 | . | .
O=C(c1ccco1)N1CCN(Cc2csc(-c3ccccc3Cl)n2)CC1 | 41* | 14 | -25 | -37 | 0 | -3% | 7%
CCc1cc(C(=O)NNC(=O)CCN2CCN(c3ccccc3)CC2)sc1C | 80* | 66* | -15 | -22 | 4 | ? | ?
O=C(Cc1ccc(F)cc1)Nc1ccccc1N1CCCC1 | 0 | -12 | 8 | 0 | -5 | . | .
O=C(C1CCCN(Cc2cccnc2)C1)N1CCCCC1 (configuration not stated) | 0 | 11 | -2 | -5 | 4 | -2% | -2%
O=C(O)COc1cnc2ccccc2n1 | 1 | 3 | -2 | -2 | -3 | . | .
Fc1ccccc1N1CCN(Cc2cnc(Cl)s2)CC1 | . | . | . | ? | 52* | ? | 3.2µM*
COc1ccc2c(c1)OC[C@H]1[C@H]2N2C(=O)CN(C)C(=O)[C@@]2(C)[C@H]1c1ccccc1 | 1 | -3 | 11 | -5 | 0 | -5% | -1%
CCOC(=O)C1Cn2c(nc3c(c2=O)C2(CCCC2)Cc2ccccc2-3)S1 (configuration not stated) | . | . | . | -31 | -4 | . | .
CCOc1ccc(CNC(=O)C2CCCN(S(C)(=O)=O)C2)cc1OC (configuration not stated) | 0 | 52* | 4 | -7 | -1 | . | .
COc1cccc(-c2nnc3sc(C4CCCCC4)nn23)c1 | 1 | 4 | 16 | -8 | -2 | . | .
CCCCN1CC(=O)N2[C@H]3c4ccc(OC)cc4OC[C@@H]3[C@H](C(=O)OCC)[C@]2(C)C1=O | -1 | -15 | 3 | -1 | 1 | -2% | -1%
C=CCN(CC=C)CCOc1cc(C)ccc1[N+](=O)[O-] | 21 | -8 | -28 | -3 | -3 | 7% | 6%
CCn1c(=O)c(CCC(=O)N2CCN(c3ccccn3)CC2)c(C)c2c(C)nn(-c3ccccc3)c21 | 15 | 8 | 5 | -4 | 6 | 22% | 13%
O=C(CCN1CCN(c2ccccc2)CC1)NNC(=S)Nc1ccccc1Cl | 54* | 66* | -22 | -24 | 7 | -3% | 3%
COc1ccccc1N(CC(=O)NCCSCc1ccccc1)S(=O)(=O)c1ccc(C)cc1 | 1 | 1 | -3 | -3 | 2 | . | .
CCN(CC)S(=O)(=O)c1ccc(NC(=O)c2cc(C(=O)OC)cc([N+](=O)[O-])c2)cc1 | 46* | 0 | -19 | 5 | 3 | 9% | 4%
CCOc1ccc(C(=O)Nc2ccc3c(c2)OCCO3)cc1OC | 0 | 3 | 0 | -6 | -2 | . | .
O=C(NCc1cccnc1)C(=O)NCC(c1ccco1)N1CCN(c2ccccc2F)CC1 (configuration not stated) | 63* | -18 | -21 | 6 | 41* | -4% | ?
COc1ccc(CC(C)N2CCN(c3ccccc3)CC2)cc1OC (configuration not stated) | 65* | 66* | -13 | 2 | ? | 5% | ?
Cn1c(CCN2CCN(c3ccccn3)CC2)nc2cc(NC(=O)COc3ccc([N+](=O)[O-])cc3)ccc21 | 82* | 31* | -14 | 3 | 2 | 15% | 18%
SMILES | D2 ag-1 | D2 antag | D2 PAM-1 | D2 PAM-2 | D2 ag-2 | D3 arrestin ag | D2 ag-3
Cc1ccc(C(=O)/C=C/Nc2ccc(S(=O)(=O)Nc3cc(C)nc(C)n3)cc2)cc1 | -1 | 17 | -19 | 6 | -1 | -4% | 2%
O=C(NCC(c1ccco1)N1CCN(c2ccccc2)CC1)c1cccs1 (configuration not stated) | 5 | 27 | 12 | -7 | 11 | 14% | 17%
CC(C)CC(=O)Nc1c2c(nn1-c1cccc(Cl)c1)CS(=O)(=O)C2 | 0 | 3 | 7 | -11 | 3 | . | .
CC(C)N(C(=O)[C@H]1C[C@H](CC(=O)NC(C)(C)C)C(=O)N2CCc3c([nH]c4cc(CCC(=O)N(C)C)ccc34)[C@]12C)C(C)C | . | . | . | -2 | -1 | . | .
COc1ccccc1OCCNC(=O)CCNC(=O)c1ccccc1OC | 0 | 26 | 4 | 9 | -2 | -4% | -3%
O=C(c1ccc(Cl)cc1)c1ccccc1C(=O)N1CCOCC1 | 0 | 0 | 8 | -2 | -1 | . | .
CC(NC(=O)Cc1ccc(NC(=O)N2CCCCc3ccccc32)cc1)c1ccccc1 (configuration not stated) | -2 | . | 18 | . | . | . | .
COc1cc(OC)c(NC(=O)CCS(=O)(=O)c2ccc3c(c2)oc(=O)n3C)cc1Cl | 0 | . | 0 | . | . | . | .
Oc1ccc(CNCC2COc3ccccc3O2)cc1 (configuration not stated) | 68* | 185* | -28 | -28 | 11 | -4% | 19%
Cc1ccc2[nH]c3c(c2c1)CN(C(=O)CN1CCN(c2ccccn2)CC1)CC3 | 31* | 8 | -9 | 3 | 9 | 26% | 18%
COc1cccc(-n2c(=O)c3sccc3n(CC(=O)NC3CCCC3)c2=O)c1 | -1 | -14 | 17 | -8 | -8 | . | .
COc1ccccc1N1CCN(CCC(=O)Nc2ccc3c(c2)OCO3)CC1 | 55* | 80* | -18 | -16 | -1 | -4% | 1%
Cc1ccc(CNC(=O)c2cn(C3CCCCC3)c(=O)c3c2c2ccccc2n3C)o1 | 0 | -14 | -4 | -21 | -2 | . | .
O=C(O)COCC(=O)Nc1ccc(OCCc2ccccc2)cc1 | 0 | 0 | -4 | -3 | -2 | -4% | 2%
